Rows were chosen to be rich in hits. Some 1.3% of all compounds tested hit in one or more screens of this group.
EPAC1 antag: antagonists of human EPAC1; 0.14% of 360,000 active; EPAC1 GEF assay, Rap1b-BODIPY-GDP exchange fluorescence; O95398; Potency, µM (doses to about 115 µM), inactives show at the top dose activity change, negative = inhibition, most hits filed as inhibitors;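 further: plate controls were vehicle for no effect and positive control for full effect; nearly all actives have a fitted effect of over 50% in size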
EPAC2 agonist: agonists of human EPAC2 (RAPGEF4). 0.079% of 360,000 active. EPAC2 activation, biochemical qHTS; response scale: 100% = 6.5 mM cAMP response. Potency, µM (titrated, usually from 154 µM), for the others: at the top dose activation, most hits filed as activators; further: nearly all actives have a fitted effect of over 50% in size
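Compounds were titrated in qHTS against a Rap1B-BODIPY-GDP (250 nM) complex with EPAC2 (100 nM) and GDP (50 uM). BODIPY-GDP release tracked at 480/540 nm over 30 min at room temperature, normalized to 6.5 mM cAMP.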
BRCA1 expr up: activators of BRCA1 expression; MCF7-BRCA1-FFLuc reporter, luminescence, 48 h; response scale: scaled: vehicle 0%, 10 µM genistein 100%; Potency, µM (titrated, usually from 46.1 µM), without a hit: top-dose activation, usual class: activators; 1.1% of 380,000 active; further: nearly all actives have a fitted effect of over 80% in size
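Reporter cells (MCF7, BRCA1 promoter-firefly luciferase) received library compounds across a concentration series for 48 h. End-point luminescence was measured and concentration-effect curves derived after normalization.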
RGS4 inhibitor: human RGS4 inhibition | Transcreener GDP fluorescence polarization, RGS4-accelerated GTP hydrolysis | 0.039% of 390,000 active | P49798 | Potency, µM (titrated, usually from 114 µM), for inactives: at the top dose activity change, negative = inhibition, usual class: inhibitors; further: on the % scale 0 is the no-effect control and ±100 the full control effect; nearly all actives have a fitted effect of over 75% in size
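MLSMR compounds (23 nl, pin-transferred) preincubated 10 min at room temperature with a 500nM (2x) first reagent, then RGS4 at 900nM (2x) plus Transcreener GDP mix added; fluorescence polarization (620/688 nm) read before and after 90 min at 30 °C.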
EPAC1 agonist: activates human EPAC1 exchange factor; O95398; EPAC1 agonist qHTS, biochemical assay; response scale: 100% = response to 6.5 mM cAMP; Potency, µM (series often up to 154 µM), without a hit: top-dose activation, most hits filed as activators; 0.073% of 360,000 active; further: nearly all actives have a fitted effect of over 60% in size
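Nucleotide exchange assay: 100 nM EPAC1 with 250 nM Rap1B loaded with BODIPY-GDP and 50 uM GDP, room temperature. Fluorescence (480/540 nm) read every 5 min for 30 min; signal change normalized to 6.5 mM cAMP as full agonist.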
EPAC2 antag: blocks human EPAC2 exchange factor | Q8WZA2 | EPAC2 GEF exchange of Rap1B-BODIPY-GDP, fluorescence | Potency, µM (series often up to 114 µM), for the others: top-dose activity, negative = inhibition, most hits filed as inhibitors | 0.18% of 360,000 active | AID 720708; further: on the % scale 0 is the no-effect control and ±100 the full control effect; nearly all actives have a fitted effect of over 45% in size
Active calls of the source: *; i = inactive; ? = inconclusive; . = not tested or not shown; [ ] = another dose, or the depositor's remark. The call rests on the fitted dose curve; in most records, active means well fitted curve in the direction sought with a large enough effect; inconclusive means small, poorly fitted or top-dose-only effect, or another doubt; inactive means no such curve, though single readings can be large; an effect the other way counts as inactive or inconclusive. Potency means the concentration at half of the fitted maximal effect.

SMILES	EPAC1 antag	EPAC2 agonist	BRCA1 expr up	RGS4 inhibitor	EPAC1 agonist	EPAC2 antag
CCC1(C)Cc2c(sc3nc(SC)n(Cc4ccccc4)c(=O)c23)CO1 (configuration not stated)	-7%	7%	13µM*	-11%	1%	3%
Cc1ccc(C)c(OCc2cc(C(=O)N3CC[C@@H]4CCCC[C@H]4C3)no2)c1	-10%	4%	?	6%	15%	-14%
CCN(CC)c1ccc(NC(=O)c2ccc(Br)o2)cc1	6%	4%	2.8µM*	0%	7%	-1%
COC(=O)c1cccc(NC(=O)/C=C/c2ccc([N+](=O)[O-])cc2)c1	-4%	-2%	0%	7%	-4%	9%
Cc1nnc(NC(=O)c2oc3ccccc3c2C)s1	-11%	5%	32%	7%	5%	2%
O=C(CSc1nc2ccccc2o1)Nc1ccc(N2CCOCC2)cc1	-13%	8%	?	6%	14%	-9%
CN1CCN(C(=O)/C=C\c2ccc(Cl)cc2)CC1	3%	0%	54%	8%	2%	0%
O=C(c1ccc(F)cc1)c1ccc(N2CCCC2)cc1	5%	14%	3.2µM*	-3%	11%	6%
COC(=O)c1c(-c2ccncc2)csc1NC(=O)c1ccoc1C	-3%	14%	4.5µM*	14%	6%	-5%
Cc1c(C(=O)NCc2cccc(Br)c2)oc2ccc3c(c12)C(=O)CC(C)(C)O3	.	.	.	4%	.	.
c1ccc2cc(C3=NCCN3)ncc2c1	.	.	.	i	.	.
COc1ccc(C(=O)Nc2nc(-c3ccc([N+](=O)[O-])cc3)c(-c3ccc(OC)cc3)s2)cc1	457%	100µM*	-21%	22%	112µM*	136%
CC(/C=C/C1[C@H](C)C[C@H](O[C@@H]2O[C@H](CO)[C@@H](O)[C@H](O)[C@H]2O)CC1(C)C)O[C@H]1O[C@H](CO)[C@@H](O)[C@H](O)[C@H]1O (some centres not stated)	-4%	-5%	-10%	6%	-11%	-15%
CCCN1C(=O)c2ccccc2NC1c1ccc(OC)c(CSc2ccccn2)c1 (configuration not stated)	?	2%	0%	-2%	-7%	14µM*
O=S(=O)(Nc1ccc(-c2nc3cccnc3s2)cc1)c1ccc(Cl)s1	7%	8%	48%	-16%	3%	-12%
COc1ccc(N=Nc2nc3cc(Br)c(Br)cc3n2C)c(OC)c1	172%	-10%	-27%	-38%	112µM*	4%
CCc1nc2c(OCc3cccc(Cl)c3)cccn2c1N(C)C(C)=O	29%	20µM*	-38%	.	7%	3%
CCOc1cc(-c2noc(-c3cccnc3)n2)ccc1OC	1%	2%	36%	2%	0%	7%
COc1ccccc1N1C(=O)S/C(=C\c2ccc(C)s2)C1=O	-18%	4%	70%	6%	3%	1%
CCOC(=O)C1CCN(c2c(N(C)Cc3ccco3)c(=O)c2=O)CC1	-28%	10%	1%	-4%	12%	1%
N#Cc1nc(-c2cccs2)oc1NCCc1ccccc1	-17%	-3%	11µM*	-26%	14%	-2%
Cc1ccc(NC(=O)CCC(=O)c2cccs2)c(O)c1	8%	6%	11µM*	4%	9%	-5%
Cc1cnc(NC(=O)c2sc(Nc3ccccc3)nc2N)o1	-15%	10%	13µM*	18%	7%	12%
O=C1NN(c2ccccc2)C(=O)/C1=C/c1ccc(Sc2cccc3ccccc23)o1	56µM*	-13%	1%	?	-5%	5%
CN(C)C(=O)/N=N/C(=O)N(C)C	.	.	.	3µM*	.	.
SMILES	EPAC1 antag	EPAC2 agonist	BRCA1 expr up	RGS4 inhibitor	EPAC1 agonist	EPAC2 antag
COC(=O)c1c(SCC(=O)Nc2cc(F)ccc2F)[nH]c2ccc(C)cc2c1=O	.	.	7%	-16%	.	.
Cn1c(=NC(=O)CS(=O)(=O)c2ccccc2)sc2cc(F)ccc21	-10%	10%	5µM*	.	12%	1%
O/N=C/c1ccc(OCc2ccccc2)c(Br)c1	-5%	14%	?	-52%	11%	-4%
Cc1ccc2c(CNCc3ccco3)cc(=O)oc2c1	9%	3%	7.9µM*	3%	0%	15%
C[C@@H]1CN([C@H](C)CO)C(=O)c2c(c3ccccc3n2C)-c2ccccc2CO[C@H]1CN(C)C(=O)Nc1ccccc1	-15%	13%	-54%	.	-18%	3%
O=C(/C=C/c1ccc2c(c1)OCO2)N1CCCCC1	-2%	7%	3.5µM*	0%	0%	-1%
O=c1/c(=C\c2cccnc2)sc2nc3ccccc3n12	15%	-4%	13µM*	?	-7%	11%
COc1ccc(OCC(=O)NNC(=O)C(=O)Nc2cc(OC)ccc2OC)cc1	6%	2%	3%	-16%	8%	0%
O=C(Nc1cccnc1)c1ccc(CSc2ccccc2)cc1	-9%	-4%	18%	-13%	-1%	9%
CCOc1ccc(-n2cnnn2)cc1S(=O)(=O)NC1CC1	0%	0%	-27%	18%	8%	-7%
COCCOC(=O)C1=C(C)NC(C)=C(C(=O)OC(C)C)C1c1cccc([N+](=O)[O-])c1 (configuration not stated)	-11%	1%	-5%	1%[56.9 µM]	-17%	?
CN(C)c1ccc(C(=O)OCC(=O)Nc2ccc(S(N)(=O)=O)cc2)cc1	50µM*	23%	17%	?	?	50µM*
COc1cccc(-c2cnc3cccnn23)c1	-7%	5%	13µM*	.	7%	-10%
COCCN1CCN(C(=O)C2CCC(=O)N(Cc3ccc(Cl)cc3)C2)CC1 (configuration not stated)	9%	9%	5%	13%	12%	3%
N#CCCN1CCN(C(=S)c2ccc(-c3cccc(Cl)c3)o2)CC1	-17%	21%	10µM*	-30%	17%	-3%
COc1ccc(CNC(=O)C[C@@H]2CC[C@@H](NS(=O)(=O)c3cccc(OC)c3)[C@@H](CO)O2)cc1	11%	6%	.	.	2%	0%
CCOCCCNC(=O)C(c1ccc(C)cc1)N(Cc1ccc2c(c1)OCO2)C(=O)c1cnccn1 (configuration not stated)	-16%	-12%	0%	-17%	14%	-4%
CCc1nnc(NC(=O)C=C(C)C)s1	-12%	-1%[15.6 µM]	73%	21%	4%	13%
Cc1ccc(NC(=O)Nc2cccc(F)c2)nc1	9%	0%	3.2µM*	-8%	3%	-6%
COc1ccc(-c2nc(CN3CCN(Cc4ccccc4)CC3)c(C)o2)cc1	-21%	1%	-10%	-4%	17%	-10%

Source: PubChem BioAssay (National Center for Advancing Translational Sciences (NCATS))
